# Screening results: PubChem BioAssay, National Center for Advancing Translational Sciences (NCATS)
# Cruzain inh Det: inhibitors of Trypanosoma cruzi cruzain with detergent | purified cruzain, Z-FR-AMC fluorescence, 0.01% Triton | 0.43% of 200,000 active | AID 1478 | P25779 | Potency, µM, usual class: inhibitors; also: nearly all actives have a fitted effect of over 40% in size
# Target sequence (P25779 123-467 limits assumed): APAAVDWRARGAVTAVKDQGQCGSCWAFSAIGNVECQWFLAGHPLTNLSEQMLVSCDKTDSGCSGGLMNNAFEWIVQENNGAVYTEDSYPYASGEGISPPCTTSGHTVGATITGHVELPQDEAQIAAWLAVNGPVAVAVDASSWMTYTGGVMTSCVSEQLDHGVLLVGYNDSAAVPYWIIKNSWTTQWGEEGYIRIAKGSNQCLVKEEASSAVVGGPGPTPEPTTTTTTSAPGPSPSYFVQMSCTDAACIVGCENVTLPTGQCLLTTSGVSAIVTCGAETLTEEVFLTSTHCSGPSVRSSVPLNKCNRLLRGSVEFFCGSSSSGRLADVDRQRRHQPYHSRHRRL
#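 Detergent-containing run (0.01% Triton X-100) in acetate buffer pH 5.5 with 5 mM DTT: enzyme at 1.5 nM final, 15 min compound preincubation at room temperature, then 2 uM Z-FR-AMC substrate. Activity taken as 60 s fluorescence increase at 360/450 nm.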
# Cruzain inh noDet: inhibitors of Trypanosoma cruzi cruzain without detergent; purified cruzain, Z-FR-AMC fluorescence, no detergent; 2.3% of 200,000 active; Potency, µM, hits mostly inhibitors; also: nearly all actives have a fitted effect of over 40% in size
#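 Purified cruzain at 1.5 nM, pre-incubated 15 min with compound at room temperature in 100 mM sodium acetate pH 5.5, 5 mM DTT, 0.00005% Triton X-100. Reaction started with 2 uM Z-FR-AMC; AMC fluorescence increase over 60 s gives rate.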
# Hits are given with their value; – = inactive; ? = inconclusive. Shown are actives, neighbours in structure and some others; about 2.6% of the full set was active somewhere. Calls follow the shape of the dose curve; as a rule, active = well fitted curve in the direction sought with a large enough effect; inconclusive = small, poorly fitted or top-dose-only effect, or another doubt; inactive = no such curve, though single readings can be large; an effect the other way counts as inactive or inconclusive.
SMILES,Cruzain inh Det,Cruzain inh noDet
COC(=O)c1ccc(NC(=O)CSc2nnc(COc3ccc4c(c3)CCCC4)o2)cc1,–,10µM
CCn1c2ccccc2c2cc(NC(=O)CSc3nnc(-c4cccc(C)c4)o3)ccc21,–,7.94µM
Cn1cccc1C(=O)N1CCC2(CC1)CCN(c1ncccn1)CC2,–,–
CCOc1ccc(C(=O)Nc2ccc(N3CCCC3)cc2)cc1,–,7.9µM
CNC(=S)N1N=C(c2ccc(C)cc2)CC1c1ccc(Cl)cc1 (stereo not given),–,–
COc1ccc(/C=C2/SC(=S)N(n3c(C)ccc3C)C2=O)cc1,–,25µM
O=C(O)c1cc(O)c2c(c1)[C@H]([C@H]1c3cc(C(=O)O)cc(O)c3C(=O)c3c(O[C@@H]4OC(CO)C(O)C(O)C4O)cccc31)c1cccc(O[C@@H]3OC(CO)C(O)C(O)C3O)c1C2=O (stereo not given in full),15.8µM,?
Fc1cccc(F)c1C(Nc1nncs1)Nc1nncs1,–,–
O=C(c1cc(C2CC2)on1)N1CCN(c2ccccc2)CC1,–,–
COc1ccc(CCNC(=O)C(=O)NCC2OCCN2S(=O)(=O)c2ccc(Br)cc2)cc1OC (stereo not given),–,–
Cn1cc(/C=C2\SC(=S)N(NC(=O)c3ccccc3Cl)C2=O)c2ccccc21,–,10µM
Cc1ccc(-c2csc3ncnc(SCC(=O)NCc4ccc5c(c4)OCO5)c23)cc1,–,25µM
Cc1ccc(-c2nnc(-c3ccccc3)c(N3CCOCC3)n2)cc1,–,–
COC(=O)C1=C(C)N(CCCC(=O)O)C(=O)NC1c1cccs1 (stereo not given),–,–
N#Cc1c(NCCN)nc(-c2ccco2)c2c1CCCC2,–,25.1µM
Cc1cc(C)c2c(c1)NC(c1cc3c(cc1Br)OCO3)C1CC=CC21 (stereo not given),–,20µM
COC(=O)c1ccc(NS(=O)(=O)c2ccc3[nH]c4c(c3c2)CCCCC4)cc1,–,?
CCOC(=O)N/N=C/c1ccc(N2CCOCC2)s1,–,–
CCN1CCSc2ccc(C(=O)NCc3cccc(F)c3)cc21,–,–
CCOC(=O)C1=C(CSc2nc(-c3ccccc3)ccc2C#N)OC(N)=C(C#N)C1c1ccc(OC)cc1 (stereo not given),–,16µM
Cc1ccccc1NS(=O)(=O)c1cc(C(=O)Nc2cccc([N+](=O)[O-])c2)ccc1C,–,–
Cc1ccccc1CCNC(=O)c1ccc2c(c1)c(C)c(C)n2Cc1ccccc1,–,20µM
O=C(CSc1nnc(-c2c[nH]c3ccccc23)o1)c1ccc(-c2ccccc2)cc1,–,5µM
COc1cc(/C=N/NC(N)=O)cc(Br)c1OCc1ccc(C)cc1,–,?
COc1ccccc1C(c1nnnn1CCc1ccccc1)N1CCCCCC1 (stereo not given),–,–
SMILES,Cruzain inh Det,Cruzain inh noDet
COc1ccc(NCc2cc3cc4c(cc3n(CC(=O)Nc3ccc(C)cc3)c2=O)OCO4)cc1,–,20µM
Cc1cc(C)nc(/N=C(/NC(=O)Nc2ccc(Cl)c(Cl)c2)Nc2ccccc2)n1,–,?
CCC(C)c1ccc(OCC(=O)Nc2ccc3[nH]c(=O)[nH]c3c2)cc1 (stereo not given),–,25µM
COc1ccccc1NC(=O)C1=C(C)Nc2nc(-c3ccc(N(C)C)cc3)nn2C1c1ccncc1 (stereo not given),–,?
O=C(COC(=O)CNC(=O)C12CC3CC(CC(C3)C1)C2)NC1CCS(=O)(=O)C1 (stereo not given),–,–
Cc1cc(N2CCOCC2)nc(SCc2c(Cl)cccc2Cl)n1,–,–
Cc1cccc(CCNC(=O)CCNC(=O)Cn2ccc3ccccc3c2=O)c1,–,–
CCOc1ccc(-c2cc(C(=O)Nc3ccc(NC(C)=O)cc3)no2)cc1,–,–
C=CCSc1nnc(CSc2nc3sc4c(c3c(=O)[nH]2)CCCC4)n1-c1ccccc1,–,–
COc1ccc(/C=C/c2nc(-c3ccccc3O)n(-c3ccccc3)n2)cc1,–,–
Cn1c(C(=O)N2CCN(C(=O)c3ccco3)CC2)cc2c(=O)n3ccccc3nc21,25µM,?
CCc1ccc(NCc2cc3cc4c(cc3n(CC(=O)Nc3ccc(OC)cc3)c2=O)OCO4)cc1,–,–
Cc1ccc(NS(=O)(=O)c2ccc3[nH]c4c(c3c2)CCCCC4)cc1,–,–
N#Cc1c(-c2ccccc2)cc(-c2ccccc2)nc1SCc1nnc(-c2ccccc2)o1,–,5µM
CCOC(=O)c1cnc2ccccc2c1Nc1ccc2c(c1)OCCO2,–,?
CCN(CC)c1nc(C#N)cc(-c2ccc(OC)cc2)n1,–,–
COc1ccc(C(=O)N/N=C(/C)c2ccc(N3CCCCC3)cc2)cc1,–,?
Cc1ccc(NC(=O)c2sc3ccccc3c2Cl)nc1,–,–
COc1cc(OC)cc(-c2nc(-c3ccccc3OC)no2)c1,–,?
CC(C)(C)OC(=O)N[C@@H](Cc1ccccc1)c1nnc(S(=O)(=O)Cc2ccccc2)o1,16µM,32µM
O=C(CSc1nnc(-c2ccc(Cl)cc2)o1)N1CCN(c2ccccc2)CC1,–,16µM
COc1ccc2nc(SCC(=O)NN)cc(C)c2c1,–,–
COc1ccc(-c2n[nH]c(=S)n2/N=C/C=C\c2ccccc2OC)cc1,–,–
CN(C)C(/C=C/Nc1ccc(F)cc1)=C(C#N)C#N,–,–
CN(C)c1ccc(NC(=O)Cn2c(SCc3ccc(F)cc3)nc3ccncc32)cc1,–,–
SMILES,Cruzain inh Det,Cruzain inh noDet
CCCCC/C=C\C/C=C\C/C=C\CCCCCCC(=O)NCCc1ccc(O)c(O)c1,–,–
Cc1ccccc1NC(=O)Cn1nnc(C(=O)NCc2ccco2)c1N,–,–
CC[n+]1c(/C=C/N(C)c2ccccc2)oc2ccccc21,–,–
COc1ccc(C2=NN(c3nc(-c4ccccc4)c(CC(=O)O)s3)C(c3ccco3)C2)cc1 (stereo not given),15.8µM,12.6µM
O=C(NC1CCCCC1)N1CCCC(c2nc3ccccc3[nH]2)C1 (stereo not given),?,5.01µM
CCCCSC1(SCCCC)N=C(N)C2(C#N)C(c3ccccc3)NC(C)=C(C)C12C#N (stereo not given),–,?
Nc1ccc(-c2nc3ccc(-c4nc5ccc(N)cc5[nH]4)cc3[nH]2)cc1,14µM,25µM
O=C(Nc1nccs1)c1cc2c(s1)-c1ccccc1OC2,–,?
CCc1ccc2c(CN3CCc4ccccc43)cc(=O)oc2c1,–,32µM
O=C1C2C3C=CC(C3)C2C(=O)N1/N=C/c1cn(Cc2ccc(F)cc2)c2ccccc12 (stereo not given),–,?
Cc1ccc(C(=O)OCC(=O)c2c[nH]c3ccccc23)cc1,–,?
Cc1ccc(-c2cc3nc(-c4ccccc4)cc(N4CCOCC4)n3n2)cc1,–,?
CC1CN(C(=O)c2ccccc2)C(=Nc2cccc(S(=O)(=O)N(C)C)c2)S1 (stereo not given),–,–
Nc1ccc(N=Nc2ccc(-c3ccc(O)cc3)cc2)c2ccc(S(=O)(=O)O)cc12,–,–
Cc1ccc(NS(=O)(=O)c2cc([N+](=O)[O-])ccc2NNC(=S)Nc2cccc(Cl)c2)c(C)c1,20µM,–
Cc1ccc(C(=O)Oc2oc(-c3ccccc3)nc2C=Nc2ccc(N(C)C)cc2)cc1,28.2µM,25.1µM
O=C(Nc1nnc(S(=O)(=O)N2CCc3ccccc32)s1)c1ccccc1Cl,–,–
COc1ccc(S(=O)(=O)N(C)CC(=O)Nc2ccccc2OC)cc1,–,–
